Assay: JC-1 mitochondrial signal, unstimulated myeloma cells – cell-based, JC-1 fluorescence, RPMI8226, 24 h, 100 nL compound, profiling panel (AID 1169)
Settings: JC-1 mitochondrial potential fluorescence, higher = more signal
Note: test concentration not given here.

SMILES	z-score
CC(C)c1ccc(NN2C(C(O)C(c3ccccc3)c3ccccc3)C=CC3C(=O)N(c4ccccc4)C(=O)C32)cc1 (stereo not given)	-0.107
CCN(CC)c1ccc(N2CC=CC34O[C@@H]5/C=C\CCCOC(=O)C5[C@H]3C(=O)N(CCO)[C@@H]4C2=O)cc1 (stereo not given in full)	-0.814
COCCCNC(=O)C1N=C(c2ccc(OCCCO)cc2)N(c2ccccc2)O1 (stereo not given)	-0.492
COc1ccc([Si](C)(C)[C@H]2[C@H](CCO)O[C@@]3(C(=O)N(C)c4c(Br)cc(C)cc43)[C@@H]2C)cc1	-1.05
COC(=O)[C@@]1(Cc2ccccc2)[C@H]2c3cc(C(=O)N4CCCC4)n(CC4CC4)c3C[C@H]2CN1C(=O)c1ccccc1	-0.516
O=C1O[C@H](c2ccccc2)[C@H](c2ccccc2)N2[C@H]1[C@@H](C(=O)Nc1nc3ccccc3s1)[C@]1(C(=O)Nc3ccc(C#CC4(O)CCCCCC4)cc31)[C@H]2c1ccc(OCCO)cc1	-1.22
COC(=O)[C@@]1(Cc2ccc(F)cc2)[C@H]2c3cc(C(=O)N4CCCC4)n(Cc4cc(C)n(C)n4)c3C[C@H]2CN1C(=O)c1ccccc1	-0.0438
CC(C)(C)OC(=O)CC[C@@]12N=C(c3ccc(OCCCO)cc3)O[C@@H]1c1ccccc1N(CCS(=O)(=O)c1ccccc1)C2=O	-0.814
CC(C)(C)OC(=O)CC[C@]1(C(=O)NCC(O)CO)COC(c2ccc(OCCCO)cc2)=N1 (stereo not given in full)	0.527
C=CC[C@@]1(C(N)=O)N=C(c2ccc(OCCCO)cc2)O[C@@H]1c1ccccc1CN=[N+]=[N-]	-0.231

Assay: JC-1 mitochondrial signal, unstimulated MM1S myeloma – cell-based, JC-1 fluorescence, 24 h, 100 nL compound, profiling panel (AID 1170)
Settings: MM1S mitochondrial potential, higher = more signal

SMILES	z-score
COCCOC(=O)N1C(=O)[C@@]2(c3cc(C#Cc4ccc(OC)cc4)ccc31)[C@H](C(N)=O)[C@H]1C(=O)O[C@H](c3ccccc3)[C@H](c3ccccc3)N1[C@@H]2c1ccccc1OCCO	-1.38
C=CCN1C(=O)[C@@]2(O[C@@H](CCO)[C@H]([Si](C)(C)c3ccc(OC)cc3)[C@H]2C)c2cc(NC(=O)c3ccc(OC)cc3)ccc21	-1.97
COC(=O)[C@@]1(Cc2ccc(F)cc2)[C@@H]2[C@@H](CC(=O)[C@H]2CC(=O)C(=O)N(C)C)CN1C(=O)c1ccccc1	-1.92
O=C1C2C=CC(C(O)c3ccc(F)cc3)N(Nc3ccccc3F)C2C(=O)N1c1ccccc1 (stereo not given)	0.396
C=CCN(Cc1ccccc1)C(=O)C(c1cccs1)N(CCOCCO)C(=O)/C=C\C(=O)O (stereo not given)	-1.37
C=C(CCCC)/C(=C/C[C@@H](OC(C)=O)c1ccccc1OCCO)c1cnc2ccccc2c1	0.61
COc1cc2c(cc1OC)CN(C(=O)[C@@H]1[C@H]3C(=O)O[C@H](c4ccccc4)[C@H](c4ccccc4)N3[C@H](c3ccc(O)cc3)[C@@]13C(=O)Nc1ccc(C#CC4(O)CCCCCC4)cc13)CC2	-0.401
COCCOC(=O)N1C(=O)[C@@]2(c3cc(C#Cc4ccc(OC)cc4)ccc31)[C@H](c1ccc(O)cc1)N1[C@H](c3ccccc3)[C@H](c3ccccc3)OC(=O)[C@H]1[C@@H]2C(=O)NC[C@H](O)c1ccccc1	-0.524
COCCOC(=O)N1C(=O)[C@@]2(c3cc(C#CC4=CCCCC4)ccc31)[C@H](C(=O)Nc1nc3ccccc3s1)[C@H]1C(=O)O[C@H](c3ccccc3)[C@H](c3ccccc3)N1[C@@H]2c1ccccc1OCCO	-1.29
CN(C)C(=O)[C@]1(Cc2ccccc2CN=[N+]=[N-])N=C(c2ccc(OCCCO)cc2)O[C@@H]1c1ccccc1CN=[N+]=[N-]	-0.0198
COc1ccc([C@H]2OC[C@@H]3CC4(CC=CC4)C(=O)N32)cc1	0.17
CCCC[C@@H]1C[C@H]1[C@@H](NC(=O)c1ccco1)c1ccc(C(=O)OC)cc1	-1.19
O=C1C[C@]2(c3ccc([N+](=O)[O-])cc3)C(=O)N(CCN3CCOCC3)c3cc(CO)ccc3[C@H]2N1C1CCCCC1	-0.509
O=C(O)[C@@]1(CCS(=O)(=O)c2ccccc2)COC(c2ccc(OCCCO)cc2)=N1	-0.436
COc1ccc(C(O)C2C=CC3C(=O)N(c4ccccc4)C(=O)C3N2Nc2ccccc2F)cc1OCc1ccccc1 (stereo not given)	-0.909
CC(=O)NCCCC[C@@H]1NC(=O)[C@@H]2C[C@H](C(=O)NCCCCN(C)C)[C@H](c3cccc(OCCO)c3)N2C1=O	-0.436
O=C1NC(=O)C2C1C=CC(C(O)C(c1ccccc1)c1ccccc1)N2Nc1ccc(Cl)cc1Cl (stereo not given)	-0.133
COC(=O)C(CC#Cc1ccc2c(c1)[C@]1(C(=O)N2)[C@H](c2ccc(O)cc2)N2[C@H](c3ccccc3)[C@H](c3ccccc3)OC(=O)[C@H]2[C@@H]1C(=O)Nc1nc2ccccc2s1)C(=O)OC	0.422

SMILES	z-score
C=CCOC(=O)[C@H]1[C@@H]2C(=O)O[C@@H](c3ccccc3)[C@@H](c3ccccc3)N2[C@@H](c2ccc(OCCOC(=O)[C@@H]3C[C@@H]4C(=O)N5CCC[C@H]5C(=O)N4[C@@H]3c3cccc(OCCO)c3)cc2)[C@]12C(=O)Nc1ccccc12	-0.421
COc1cc(CO)cc(I)c1O[C@H]1C=C(C(=O)NCCO)C[C@@H](N(CCN2CCOCC2)C(=O)C2CCOC2)[C@@H]1O (stereo not given in full)	0.684
C=CCOC(=O)[C@@H]1[C@H]2C(=O)O[C@H](c3ccccc3)[C@H](c3ccccc3)N2[C@H](c2ccc(OCCOC(=O)[C@@H]3C[C@@H]4C(=O)N[C@@H](Cc5ccccc5)C(=O)N4[C@@H]3c3ccc(O)cc3)cc2)[C@@]12C(=O)Nc1ccc(I)cc12	-1.38
C=CCNC(=O)[C@H]1[C@@H]2C(=O)O[C@@H](c3ccccc3)[C@@H](c3ccccc3)N2[C@@H](c2ccccc2OCCO)[C@]12C(=O)Nc1ccc(C#CC3=CCCCC3)cc12	-1.84
Cc1ccc(S[C@]2(C(=O)NCCN3CCOCC3)CC(=O)N(Cc3ccccc3Cl)[C@@H]2c2ccc(CO)cc2)cc1	-1.17
COC(=O)[C@@]1(Cc2ccc(OC)cc2)[C@H]2c3cc(C(=O)N4CCCC4)n(Cc4ccccc4)c3C[C@H]2CN1C(=O)c1ccccc1	-1.3
CC(C)C(=C=CC[C@@H](O)c1ccccc1OCCO)CCO	-0.0293
CC(C)c1ccc(NN2C(C(O)C(c3ccccc3)c3ccccc3)C=CC3C(=O)N(c4ccccc4)C(=O)C32)cc1 (stereo not given)	0.798
CCN(CC)c1ccc(N2CC=CC34O[C@@H]5/C=C\CCCOC(=O)C5[C@H]3C(=O)N(CCO)[C@@H]4C2=O)cc1 (stereo not given in full)	-0.245
COCCCNC(=O)C1N=C(c2ccc(OCCCO)cc2)N(c2ccccc2)O1 (stereo not given)	-0.213
COc1ccc([Si](C)(C)[C@H]2[C@H](CCO)O[C@@]3(C(=O)N(C)c4c(Br)cc(C)cc43)[C@@H]2C)cc1	-2.29
COC(=O)[C@@]1(Cc2ccccc2)[C@H]2c3cc(C(=O)N4CCCC4)n(CC4CC4)c3C[C@H]2CN1C(=O)c1ccccc1	-0.569
O=C1O[C@H](c2ccccc2)[C@H](c2ccccc2)N2[C@H]1[C@@H](C(=O)Nc1nc3ccccc3s1)[C@]1(C(=O)Nc3ccc(C#CC4(O)CCCCCC4)cc31)[C@H]2c1ccc(OCCO)cc1	-1.41
COC(=O)[C@@]1(Cc2ccc(F)cc2)[C@H]2c3cc(C(=O)N4CCCC4)n(Cc4cc(C)n(C)n4)c3C[C@H]2CN1C(=O)c1ccccc1	-0.461
CC(C)(C)OC(=O)CC[C@@]12N=C(c3ccc(OCCCO)cc3)O[C@@H]1c1ccccc1N(CCS(=O)(=O)c1ccccc1)C2=O	-1.13
CC(C)(C)OC(=O)CC[C@]1(C(=O)NCC(O)CO)COC(c2ccc(OCCCO)cc2)=N1 (stereo not given in full)	-0.23
C=CC[C@@]1(C(N)=O)N=C(c2ccc(OCCCO)cc2)O[C@@H]1c1ccccc1CN=[N+]=[N-]	-1.79

Reference: PubChem BioAssay
